# GLS inhibitor: blocks human kidney-isoform glutaminase activity; O94925; GLS enzymatic activity, qHTS titration; Potency, µM (titrated, usually from 45.5 µM), for the others: at the top dose activity change, negative = inhibition, actives largely listed as inhibitors; 0.21% of 410,000 active; AID 624170; also: % is scaled to controls: 0 for no effect and ±100 for the full control effect
#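 hKGA; 45 mM KH2PO4 pH 8.2 + 0.02% Tween-20; cpd via pin tool; 1 mM Gln soln; GluOx/HRP/Amplex Red; RT 30 min; fluor. t0 & final.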
# JMJD2A Tudor: inhibitors of human JMJD2A Tudor domain; O75164; AlphaScreen JMJD2A-Tudor / H3K4me3 peptide binding; Potency, µM (titrated, usually from 114 µM), for inactives: at the top dose activity change, negative = inhibition, actives largely listed as inhibitors; 4.4% of 390,000 active; AID 504339; also: % is scaled to controls: 0 for no effect and ±100 for the full control effect; nearly all actives have a fitted effect of over 50% in size
# G9a inh: G9a (human) methyltransferase inhibition; Potency, µM (highest dose often 102 µM), without a hit: at the top dose activity, negative = inhibition, most hits filed as inhibitors; G9a H3K9 monomethylation, AlphaScreen, 2 h; 8.8% of 350,000 active; AID 504332; Q96KQ7; also: % is scaled to controls: 0 for no effect and ±100 for the full control effect; nearly all actives have a fitted effect of over 75% in size
#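 Quantitative HTS format: methyltransferase activity on a biotin-tagged H3K9 peptide is measured by AlphaScreen, using a rabbit anti-monomethyl-H3K9 antibody with streptavidin donor and anti-IgG acceptor beads. Final levels are 20 nM enzyme, 500 nM peptide, 20 uM SAM; 2 h RT.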
# HP1b chromo inh: HP1-beta chromodomain-methylated histone interaction inhibition. P83916. AlphaScreen HP1-beta / biotin-H3K9me3 peptide binding. Potency, µM (titrated, usually from 114 µM), without a hit: at the highest dose activity change, negative = inhibition, actives largely listed as inhibitors. 0.56% of 390,000 active; also: nearly all actives have a fitted effect of over 70% in size
#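 Compound inhibition of the preformed complex between 50 nM HP1-beta and 50 nM biotinylated H3K9me3 peptide was read by AlphaScreen. Buffer was PBS pH 7.4 with 0.01% Tween-20. Incubations ran 30 min at room temperature, with 10 ug/mL donor/acceptor beads.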
# BAZ2B block: inhibitors of human BAZ2B bromodomain. Q9UIF8. AlphaScreen BAZ2B-H3K14Ac peptide displacement. Potency, µM (highest dose often 114 µM), for the others: at the top dose activity change, negative = inhibition, most hits filed as inhibitors. 4.4% of 360,000 active. AID 504333; also: % is scaled to controls: 0 for no effect and ±100 for the full control effect; nearly all actives have a fitted effect of over 60% in size
# Target sequence (Q9UIF8 whole entry, looked up): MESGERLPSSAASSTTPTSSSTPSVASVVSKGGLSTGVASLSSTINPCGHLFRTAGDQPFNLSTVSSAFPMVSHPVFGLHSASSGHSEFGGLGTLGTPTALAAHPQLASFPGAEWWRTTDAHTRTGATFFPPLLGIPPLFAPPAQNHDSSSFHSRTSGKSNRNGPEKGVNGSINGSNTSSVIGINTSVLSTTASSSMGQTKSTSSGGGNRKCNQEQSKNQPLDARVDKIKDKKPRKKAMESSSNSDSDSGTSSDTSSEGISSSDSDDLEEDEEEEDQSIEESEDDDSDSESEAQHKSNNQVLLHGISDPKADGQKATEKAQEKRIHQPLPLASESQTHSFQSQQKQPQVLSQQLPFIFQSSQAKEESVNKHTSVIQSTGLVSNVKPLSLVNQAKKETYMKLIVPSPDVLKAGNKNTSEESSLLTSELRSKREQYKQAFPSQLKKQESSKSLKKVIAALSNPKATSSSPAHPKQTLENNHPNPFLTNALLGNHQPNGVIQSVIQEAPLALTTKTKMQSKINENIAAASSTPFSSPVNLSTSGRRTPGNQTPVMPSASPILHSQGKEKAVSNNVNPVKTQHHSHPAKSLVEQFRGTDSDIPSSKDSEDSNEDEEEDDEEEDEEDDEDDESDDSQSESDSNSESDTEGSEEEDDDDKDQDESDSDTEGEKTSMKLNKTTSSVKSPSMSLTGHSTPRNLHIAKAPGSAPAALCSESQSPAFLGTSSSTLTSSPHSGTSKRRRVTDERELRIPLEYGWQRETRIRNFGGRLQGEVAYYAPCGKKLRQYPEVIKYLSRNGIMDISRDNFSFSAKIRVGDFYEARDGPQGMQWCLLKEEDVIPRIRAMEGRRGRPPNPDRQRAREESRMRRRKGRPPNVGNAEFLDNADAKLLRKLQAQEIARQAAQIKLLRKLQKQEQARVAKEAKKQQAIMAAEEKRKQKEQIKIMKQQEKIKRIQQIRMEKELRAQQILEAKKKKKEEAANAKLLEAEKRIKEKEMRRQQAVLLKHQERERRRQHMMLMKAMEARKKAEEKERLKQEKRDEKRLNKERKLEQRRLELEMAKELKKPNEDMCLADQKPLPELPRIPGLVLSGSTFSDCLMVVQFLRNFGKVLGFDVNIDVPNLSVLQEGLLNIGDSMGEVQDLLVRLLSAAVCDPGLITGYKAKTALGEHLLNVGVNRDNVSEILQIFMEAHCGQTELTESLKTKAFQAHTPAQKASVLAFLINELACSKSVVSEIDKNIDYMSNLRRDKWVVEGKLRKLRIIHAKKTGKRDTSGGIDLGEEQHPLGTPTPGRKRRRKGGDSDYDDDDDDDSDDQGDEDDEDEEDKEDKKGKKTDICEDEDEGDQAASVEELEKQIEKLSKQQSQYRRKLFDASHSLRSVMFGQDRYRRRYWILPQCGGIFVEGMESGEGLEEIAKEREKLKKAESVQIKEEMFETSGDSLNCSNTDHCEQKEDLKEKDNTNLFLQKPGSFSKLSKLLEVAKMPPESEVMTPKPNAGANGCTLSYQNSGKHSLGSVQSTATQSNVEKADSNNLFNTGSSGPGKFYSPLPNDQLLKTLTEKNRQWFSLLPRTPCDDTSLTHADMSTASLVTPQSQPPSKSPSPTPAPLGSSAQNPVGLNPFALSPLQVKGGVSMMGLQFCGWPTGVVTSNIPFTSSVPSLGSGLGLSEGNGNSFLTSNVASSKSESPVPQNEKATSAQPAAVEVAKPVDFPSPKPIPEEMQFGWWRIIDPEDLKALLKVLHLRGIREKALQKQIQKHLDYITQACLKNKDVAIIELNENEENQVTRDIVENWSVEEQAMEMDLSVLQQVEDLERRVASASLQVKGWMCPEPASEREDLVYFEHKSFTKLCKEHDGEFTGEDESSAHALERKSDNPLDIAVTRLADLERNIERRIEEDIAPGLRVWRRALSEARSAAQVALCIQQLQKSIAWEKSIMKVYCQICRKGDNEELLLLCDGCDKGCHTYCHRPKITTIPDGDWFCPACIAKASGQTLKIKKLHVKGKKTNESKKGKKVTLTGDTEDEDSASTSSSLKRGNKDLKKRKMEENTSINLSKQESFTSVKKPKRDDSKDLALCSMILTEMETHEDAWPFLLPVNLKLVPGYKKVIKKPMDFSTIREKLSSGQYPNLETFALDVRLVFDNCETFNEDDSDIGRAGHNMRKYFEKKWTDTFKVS
#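 AlphaScreen luminescence quantifies BAZ2B engagement of H3K14Ac peptide; the protein and biotinylated peptide are both at 50 nM final, buffer PBS pH 7.4 with 0.01% Tween-20, all steps at room temperature.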
# * marks the source's active call; other numbers are inactive results; ? = inconclusive; / = no result given; ! = a repeat was not active; [ ] = remark or other dose. Rows were chosen to be rich in hits. Some 10% of all compounds tested hit in one or more screens of this group. Calls follow the shape of the dose curve; as a rule, active = well fitted curve in the direction sought with a large enough effect; inconclusive = small, poorly fitted or top-dose-only effect, or another doubt; inactive = no such curve, though single readings can be large; an effect the other way counts as inactive or inconclusive. Potency is read from the fitted curve at half-maximal effect.
SMILES,GLS inhibitor,JMJD2A Tudor,G9a inh,HP1b chromo inh,BAZ2B block
CCOC(=O)[C@]12CCC=C1N(Cc1cccc3ccccc13)C(=O)[C@H](CC(=O)NCC1CCCCC1)C2,-30%,/,/,/,/
Cc1nn(C)cc1-c1n[nH]c(=S)n1-c1ccc(F)cc1,-11%,5.6µM*,10µM*,16%,-20%
COc1ccc(-c2ncc3ccccn23)cc1OC,3%,3.5µM*,14µM*,?,32µM*
CCOc1ccc(S(=O)(=O)NCCSCc2ccco2)cc1,-11%,-29%,-1%[59 µM],1%,?
O=C(c1ccccc1)N1CCCOC1c1ccccc1 (centres undefined),12%,-8%,25µM*,25%,/
COc1ccc(NC(=O)CN(C)C(=O)c2cc3c(s2)CCC3)cc1,-32%,14µM*,13µM*,13µM*,6.3µM*
CCOc1ccc(OCC)c(C2C(C#N)=C(N)N(c3cccnc3)C3=C2C(=O)CC(C)(C)C3)c1 (centres undefined),-3%,-10%,50µM*,41%,?
O=C(O)CSc1c2c(nc3cc(C(=O)N4CCOCC4)ccc13)CCCC2,3%,40µM*,34%[0.501 µM],15%,71µM*
CCN(CC)c1ccc(NC(=O)c2ccc(S(=O)(=O)N3CCOCC3)cc2)cc1,-5%,45µM*,/,?,/
Cc1cccc(CN2CCCC(C(=O)N3CCc4ccccc4C3)C2)c1 (centres undefined),/,1%,13µM*,26%,50µM*
CCCn1nnc(NC(=O)c2ccc3c(c2)OCO3)n1,3%,-1%,9%,18%,2%
O=C1NCCCC2c3c(cc(Br)c(O)c3Br)OC12N1CCOCC1 (centres undefined),-13%,?,?,-30%,/
CCCn1c2ccccc2c2cnn(CC(=O)N(CCCOC)Cc3ccco3)c(=O)c21,0%,-26%,-45%[59 µM],23%,-38%
O=S1(=O)N=C(Oc2ccccc2Br)c2ccccc21,/,79µM*,/,/,/
O=C(Cn1ncc2c3ccccc3n(Cc3ccccc3)c2c1=O)NCCCN1CCCCC1,-2%,-13%,0%[59 µM],17%,-12%
N#C/C(=C(/O)c1ccc(Cl)c([N+](=O)[O-])c1)c1nc2ccccc2[nH]1,2%,-11%,/,41%,-1%
CC(=O)Nc1ccc(NC(=O)CSc2nc(N)c(NC(=O)c3ccco3)c(=O)[nH]2)cc1,-5%,-15%,-5%[12.7 µM],14%,50µM*
CN1CCN(C(=S)NC(=O)c2ccc(Br)cc2)CC1,0%,-17%,40µM*,25%,-18%
Cn1cccc1CC(=O)N/N=C/c1ccc([N+](=O)[O-])cc1,4%,?,50µM*,?,?
Cc1c(Cc2ccccc2)sc(NC(=O)/C=C/c2cccc3ccccc23)c1C(N)=O,?,40µM*,20µM*,-3%,-11%
COc1ncc2ncc(=O)n(C3CC3)c2n1,/,/,-18%[0.501 µM],/,/
Cc1ccc(CNS(=O)(=O)c2ccc3[nH]c4c(c3c2)CCCC4)cc1,4%,?,?,29%,2%
CCOC(=O)C1=C(C)NC(SC)=NC1c1ccc(OC)cc1 (centres undefined),19%,-20%,?,29%,3%
COC(=O)c1ccc([C@H]2Nc3ccc(S(=O)(=O)Nc4cccc(C)c4)cc3[C@H]3C=CC[C@H]32)cc1,?,35µM*,4.5µM*,-14%,40µM*
O=C(CCNC(=O)c1ccc(Br)cc1)Nc1ccccc1N1CCCCC1,-1%,-7%,56µM*,16%,-2%
SMILES,GLS inhibitor,JMJD2A Tudor,G9a inh,HP1b chromo inh,BAZ2B block
COc1cc2sc(-c3ccccc3OC)c(-c3ccc(OCCN4CCCCC4)cc3)c2cc1OC,8%,28µM*,/,?,/
COc1cc2c(cc1NC(=O)Nc1ccc(F)cc1)oc1ccccc12,-2%,0%,28%[59 µM],32%,-2%
CCOC(=O)Nc1ccc(S(=O)(=O)Nc2cc(C)on2)cc1,-3%,-14%,11%[12.7 µM],31%,5%
CCCCC(=O)NC(=S)Nc1c(C)cc(Br)cc1C,-4%,?,10µM*,26%,-22%
COc1ccc(-n2c(SC)nc(O)c(Cc3ccccc3)c2=O)cc1,-2%,-13%,40µM*,11%,-9%
COc1ccc(N2CCN(C(=O)Cn3cnc4nc5c(cc4c3=O)CCCC5)CC2)cc1,47%,1%,-36%[59 µM],20%[57 µM],-19%
CC/C(C)=N/Nc1nc2c(c(=O)[nH]c(=O)n2C)n1CCc1ccccc1,4%,-24%,56µM*,-4%,-19%
NC(=O)c1nc(-c2ccc(F)c(F)c2)nc2c1[nH]c(=O)n2-c1cccc(Cl)c1,-11%,-10%,9%[59 µM],34%,2%
Cc1nn(-c2ccccc2)c2c1C(c1ccc(Br)s1)C(C#N)=C(N)O2 (centres undefined),-4%,13µM*,16µM*,?,11µM*
O=C(c1ccc(OCCN2CCCCC2)cc1)c1c(-c2ccc(O)cc2)sc2cc(O)ccc12,-18%,40µM*,22µM*!,?,45µM*
CC1CCCCN1S(=O)(=O)c1ccc(C(=O)Nc2nnc(C3CC3)o2)cc1 (centres undefined),-1%,-33%,-1%,43%,50µM*
Cc1ccc(-c2nn(-c3cccc([N+](=O)[O-])c3)c3c2cnc2ccc(F)cc23)cc1,-2%,-25%,0%[59 µM],35%,-4%
COc1ccc(/C=C2/SC(=O)N(CC(O)Cn3c4ccccc4c4ccccc43)C2=O)cc1 (centres undefined),4%,79µM*,25%[59 µM],-3%,-36%
O=C(CSc1ccccc1C(=O)O)NC1CCCCCCC1,13%,4%,-39%[59 µM],62%,4%
COc1cc(C(=S)N2CCOCC2)cc(OC)c1OC(=O)c1ccc(F)cc1,-14%,-35%,/,?,?
CCCOP(=O)(c1ccc(N(C)C)cc1)C(O)c1ccc(Br)cc1 (centres undefined),-9%,-14%,-2%,9%,-27%
C/C(=N/NS(=O)(=O)c1ccc(C)cc1)c1c(O)c2ccccc2oc1=O,0%,-13%,50µM*,15%,-18%
CNC1=CN=C(c2ccccc2)c2cc(Cl)ccc2N1,/,/,4%[59 µM],/,/
O=C(CSc1nc(-c2cccs2)nc2cc(=O)[nH]n12)Nc1cccc(C(F)(F)F)c1,?,-19%,53%[59 µM],33%,50µM*
COc1cccc(/C=N/NC(=O)Cn2cnc3c2c(=O)n(C)c(=O)n3C)c1,-7%,56µM*,/,1%,1%
C[N+](C)(CCCOc1ccccc1)c1ccccc1,/,/,6%[21.5 µM],/,/

# From PubChem BioAssay
